Drawing on article PMC11062922 (Nature Chemical Biology, 2023), this text covers potency estimated from few doses for 20 compounds.

Like-named read-outs stand apart in the source and are kept apart here.

Set-up in all cases: species or system human, MV4-11 + K-562 + COLO205 + SK-N-BE2 + OVCAR-8
In one experiment the test system is MARK2. The following applies: read-out: apparent Kd, compound concentrations: 100 nM and 1000 nM (sheet 'Samples'), n = 1.
The subject of the next experiment is MARK3. The following applies: read-out: apparent Kd, compound concentrations: 100 nM and 1000 nM (sheet 'Samples'), n = 1.
For the next experiment, the system named is MTHFD1. To be noted: read-out: apparent Kd, n = 1.
The test system of the next experiment is IRAK4. To be noted: read-out: apparent Kd, compound concentrations: 100 nM and 1000 nM (sheet 'Samples'), n = 1.
The test system of the next experiment is NME2;NME2P1. The following applies: read-out: apparent Kd, n = 1.
The subject of another experiment is SMC4. The following applies: read-out: apparent Kd, n = 1.
For the next experiment, the system named is DYNC1LI1. To be noted: read-out: apparent Kd, compound concentrations: 100 nM and 1000 nM (sheet 'Samples'), n = 1.
A further experiment deals with PRKDC. To be noted: read-out: apparent Kd; compound concentrations:100 nM and 1000 nM (sheet 'Samples'); n = 1.
A further experiment relates to T1, T10.
T1 construct: gene NAT10
To be noted: read-out: apparent Kd; compound concentrations:100 nM and 1000 nM (sheet 'Samples'); n = 1.

A further experiment has as its system PRKCD. The following applies: read-out: apparent Kd, compound concentrations: 100 nM and 1000 nM (sheet 'Samples'), n = 1.
For the next experiment, the system named is BMPR2. The following applies: read-out: apparent Kd, compound concentrations: 100 nM and 1000 nM (sheet 'Samples'), n = 1.
The next experiment has as its system MAP3K6. The following applies: read-out: apparent Kd, compound concentrations: 100 nM and 1000 nM (sheet 'Samples'), n = 1.
In the next experiment the test system is WEE1. To be noted: read-out: apparent Kd, n = 1.
A further experiment concerns JAK1. To be noted: read-out: apparent Kd, n = 1.
The test system of another experiment is LATS1. To be noted: read-out: apparent Kd, compound concentrations: 100 nM and 1000 nM (sheet 'Samples'), n = 1.
A further experiment has as its system PKN1. To be noted: read-out: apparent Kd, n = 1.
A further experiment deals with PRKACB. The following applies: read-out: apparent Kd, n = 1.
In another experiment the test system is RPS6KA3. The following applies: read-out: apparent Kd, compound concentrations: 100 nM and 1000 nM (sheet 'Samples'), n = 1.
The next experiment relates to TBK1. The following applies: read-out: apparent Kd, compound concentrations: 100 nM and 1000 nM (sheet 'Samples'), n = 1.
For another experiment, the system named is PI4KA. To be noted: read-out: apparent Kd; compound concentrations:100 nM and 1000 nM (sheet 'Samples'); n = 1.
[1] abbreviates: compound concentrations:100 nM and 1000 nM (sheet 'Samples').

Consider `CN1C(=O)c2ccccc2N(C)c2nc(Nc3cnn(C4CCNCC4)c3)ncc21` [XMD-17-51], for which the potency estimated from few doses in the experiment on MARK2 (CATDS: 1.3481113896194E-2) was 2050 nM; with MARK3 (CATDS: 1.4488422936038499E-2) it was 1430 nM.
With `O=C1N=C(NCCc2ccccn2)S/C1=C\c1ccc2ncccc2c1` [RO4508346-000], the potency estimated from few doses in the experiment with MTHFD1 (compound concentrations: 100 nM and 1000 nM (sheet 'Samples'), CATDS: 6.5916651027534801E-2) is 1980 nM.
Turning to `Cl.O=C1N=C(NCc2ccccn2)S/C1=C\c1ccc2ncccc2c1` [RO4874953-001], in the experiment on IRAK4 (CATDS: 7.1454413714057002E-2), the potency estimated from few doses is 1930 nM.
As to `Nc1nc(-c2ccc3c(N)n[nH]c3c2)cc(N2CCCCC2)n1` [GSK2228768A], the potency estimated from few doses with NME2;NME2P1 (setting [1]) was 1380 nM; with SMC4 (setting [1]), 2040 nM.
Take `COc1cc(Nc2nccc(N3CCC(NC(=O)C4COc5ccccc5O4)C3)n2)cc(OC)c1OC` (stereo not shown) [GSK1379761A]: the potency estimated from few doses in the experiment with DYNC1LI1 (CATDS: 0.20239822738500499) was 2020 nM.
On to `Cc1cccc(-c2cc(-c3c[nH]nc3-c3ccccn3)ccn2)c1` [GW679395X], for which the potency estimated from few doses is 1130 nM in the experiment with PRKDC and 1940 nM in the experiment on T10.
For the compound `Cn1cc(C2=C(c3cn(CCCO)c4ccccc34)C(=O)NC2=O)c2ccccc21` [RO0317377-000], the potency estimated from few doses with PRKCD (CATDS: 9.7795114941797295E-2) was 2020 nM.
For `COc1cc(Nc2ccnc3cc(-c4ccncc4)ccc23)cc(OC)c1OC.Cl` [GW494610A], the potency estimated from few doses with BMPR2 (CATDS: 2.09550401545208E-2) was 2200 nM.
For `CNC1=NC(=O)/C(=C/c2ccc3ncccc3c2)S1` [RO4595949-000], in the experiment with MAP3K6 (CATDS: 5.3158736559022798E-2), the potency estimated from few doses is 1510 nM.
As for `CCN(CC)CCOc1ccc(Nc2ncc3cc(-c4c(Cl)cccc4Cl)c(=O)n(C)c3n2)cc1` [SB-601273], in the experiment with WEE1 (setting [1]), the potency estimated from few doses is 171 nM.
For the compound `O=C1N=C(NCc2cccs2)SC1Cc1ccc2ncccc2c1` (stereo not shown) [RO4629078-000], the potency estimated from few doses in the experiment on JAK1 (compound concentrations: 100 nM and 1000 nM (sheet 'Samples'), CATDS: 8.4918440228529003E-3) is 1060 nM; in the experiment on LATS1 (CATDS: 8.7867541844469099E-3), 953 nM; in the experiment on MARK2 (CATDS: 7.7790140637755802E-3) it was 1430 nM; in the experiment with MARK3 (CATDS: 8.2190831573709308E-3) it was 1180 nM; in the experiment on PKN1 (compound concentrations: 100 nM and 1000 nM (sheet 'Samples'), CATDS: 8.6120949637054304E-3), 1010 nM; in the experiment with PRKACB (compound concentrations: 100 nM and 1000 nM (sheet 'Samples'), CATDS: 8.4250069561530305E-3) it was 1080 nM. Besides, the potency estimated from few doses is 1170 nM in the experiment with PRKCD (CATDS: 8.2287657459755997E-3), 1090 nM in the experiment on RPS6KA3 (CATDS: 8.4062550540876194E-3) and 1490 nM in the experiment on TBK1 (CATDS: 7.6855251717376097E-3).
Regarding `Nc1nc(N)c2nc(-c3ccccc3)[nH]c2n1` [SKF-12778], the potency estimated from few doses in the experiment with JAK1 (setting [1]) is 953 nM; in the experiment on PI4KA it was 1400 nM; in the experiment with PRKACB (setting [1]), 1790 nM; in the experiment on PRKDC it was 716 nM; with T10 it was 1130 nM.
`CNC(=O)c1ccccc1Nc1nc(Nc2cccc(CS(C)(=O)=O)c2)ncc1C.O=CO` [GSK1520489A]: the potency estimated from few doses in the experiment with BMPR2 (CATDS: 1.16298732818768E-2) was 672 nM; in the experiment on IRAK4 (CATDS: 9.4049632429945695E-3), 1870 nM; in the experiment on LATS1 (CATDS: 9.9587793654228995E-3), 1340 nM; with RPS6KA3 (CATDS: 1.12432401151655E-2), 768 nM; with TBK1 (CATDS: 1.25946113140399E-2) it was 504 nM; in the experiment on WEE1 (compound concentrations: 100 nM and 1000 nM (sheet 'Samples'), CATDS: 2.0722471674581099E-2) it was 127 nM.
Turning to `O=S(=O)(CCOCc1ccc(-c2ccc3ncnc(Nc4ccc(OCc5cccc(F)c5)c(Cl)c4)c3c2)o1)c1ccccc1` [GW615311X], the potency estimated from few doses in the experiment on MAP3K6 (CATDS: 2.8394321566467099E-2) is 1310 nM.
Take `COc1ccc(C2=C(Nc3cccc(O)c3)C(=O)NC2=O)cc1` [SB-390766]: the potency estimated from few doses in the experiment on PI4KA is 1330 nM.
Take `COc1cc(F)c(F)c(F)c1C(=O)c1cnc(NC2CCN(S(C)(=O)=O)CC2)nc1N` [RO4600703-000]: the potency estimated from few doses in the experiment with MTHFD1 (setting [1]) was 1300 nM.
Turning to `Fc1cccc(COc2ccc(Nc3ncncc3C#Cc3ccccc3)cc2Cl)c1` [GW651576X], the potency estimated from few doses with DYNC1LI1 (CATDS: 4.5527640720115801E-2) is 2220 nM.
In the case of `COc1ccc(C2=NC(c3ccc(Cl)cc3F)C(C(=O)Nc3ccc4[nH]ncc4c3)=C(C)N2)cn1.O=C(O)C(F)(F)F` (stereo not shown) [GSK534913A], in the experiment with PKN1 (setting [1]), the potency estimated from few doses was 2050 nM.
`Cc1[nH]nc2c1N=C(c1ccccc1Cl)c1cc([N+](=O)[O-])ccc1N2` [RO0274406-000]: the potency estimated from few doses in the experiment with NME2;NME2P1 (compound concentrations: 100 nM and 1000 nM (sheet 'Samples'), CATDS: 6.5363052061215496E-2) is 1680 nM.
With `O=C1NC(=O)C(c2cccc(Cl)c2)=C1Nc1ccc(O)c(Cl)c1` [SB-409514], the potency estimated from few doses in the experiment with SMC4 (compound concentrations: 100 nM and 1000 nM (sheet 'Samples'), CATDS: 0.290936381936651) was 1760 nM.
